TDP1 cell noCPT – qHTS for Inhibitors of human tyrosyl-DNA phosphodiesterase 1 (TDP1): qHTS in cells in absence of CPT. DT40 Tdp1-/- hTDP1 cells, no CPT, ATP luminescence, 48 h. Potency, µM (highest dose often 46.2 µM), for the others: at the highest dose activity change, negative = growth inhibition, usual class: inhibitors. 420,000 tested, 15% active. AID 686978, 2013; note: potency is the fitted concentration of half-maximal effect; nearly all actives have a fitted effect of over 55% in size
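Stably hTDP1-transfected Tdp1-null chicken DT40 cells were treated with library compounds minus camptothecin and grown for at least 48 hr at 37 °C, after which cellular ATP was quantified by luminescence.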
IL-1B inflam inh – qHTS for Inhibitors of Inflammasome Signaling: IL-1-beta AlphaLISA Primary Screen; THP-1 LPS/ATP IL-1B secretion, AlphaLISA, 16 h; active compounds read low; activity change, % at 57.5 µM; 360,000 tested, 4.7% active; AID 743279, 2014; in the data active = activity change below about -50%; inconclusive = mostly about -30% to -49%
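Secreted IL-1B measured by AlphaLISA bead assay after 16 h compound exposure of THP-1 cells; compounds (final up to 57.5 uM) added 1 h before LPS (250 ng/mL) and ATP (1.25 mM) stimulation; lower signal means less secretion.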
DT40 TDP1 CPT – qHTS for Inhibitors of human tyrosyl-DNA phosphodiesterase 1 (TDP1): qHTS in cells in presence of CPT | chicken DT40 Tdp1-/-;hTDP1 cells + 20 nM CPT, ATP luminescence, 48 h | Potency, µM (top dose mostly 46.2 µM), inactives show at the highest dose activity change, negative = growth inhibition, most hits filed as inhibitors | 420,000 tested, 12% active; note: potency is the fitted concentration of half-maximal effect; nearly all actives have a fitted effect of over 55% in size
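Chicken DT40 Tdp1-/- cells stably complemented with human TDP1 were seeded at 400 cells/well in medium containing 20 nM camptothecin, exposed to pin-transferred compounds, and grown at 37 °C for at least 48 hr. Viability was read as ATP luminescence.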
HT1080NT lethal – qHTS for induction of synthetic lethality in tumor cells producing 2HG: qHTS for the HT-1080-NT fibrosarcoma cell line | HT-1080-NT fibrosarcoma viability, CellTiter-Glo ATP luminescence, 48 h | Potency, µM (doses to about 46.1 µM), inactives show at the top dose activity, negative = less viability, usual class: cytotoxic | 360,000 tested, 1.6% active;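 note: NT is the 2HG producing partner of a matched IDH1 knockdown line; potency is the fitted concentration of half-maximal effect; 0% = DMSO-treated cells and -100% = media-only wells without cells; nearly all actives have a fitted effect of over 55% in size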
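Luminescent CellTiter-Glo readout after 48 hours of compound exposure at 37 degrees C defined viability of HT-1080-NT cells. Activity was normalized to DMSO wells and cell-free media wells; concentration-response curves were fitted and assigned curve classes.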
HT1080 IDH1KD tx – qHTS for induction of synthetic lethality in tumor cells producing 2HG: qHTS for the HT-1080-IDH1KD cell line; Potency, µM (titrated, usually from 46.1 µM), for the others: at the top dose activity, negative = toxicity, most hits filed as cytotoxic; AID 686971, 2013; 360,000 tested, 2% active; HT-1080 IDH1 knockdown viability, ATP luminescence, 48 h;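 note: potency is the fitted concentration of half-maximal effect; 0% = DMSO wells and -100% = cell-free medium wells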
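Knockdown cells (IDH1KD HT-1080) received compounds 2 h after plating at 750 cells/well and were kept 48 h at 37 °C in 5% FBS RPMI. A CellTiter-Glo luminescence read gave % activity for curve fitting.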
* hit, by the source's call; i = inactive; u = inconclusive; x = not tested or not shown; [ ] = remark or other dose. Hits are enriched below; roughly 19% of the tested compounds scored in any of these assays. Unless noted, calls come from the whole dose curve; as a rule, active = well fitted curve in the direction sought with a large enough effect; inconclusive = small, poorly fitted or top-dose-only effect, or another doubt; inactive = no such curve, though single readings can be large; an effect the other way counts as inactive or inconclusive. Unless noted, % is set by controls: 0 for no effect and ±100 for the full control effect.

SMILES	TDP1 cell noCPT	IL-1B inflam inh	DT40 TDP1 CPT	HT1080NT lethal	HT1080 IDH1KD tx
COc1ccc(-c2cc(C(=O)Nc3ccc(Cl)cc3Cl)c3ccccc3n2)cc1OC	u	18	u	0%	11%
CCOC(=O)c1cc2c(N)c(C(=O)c3cc(C#N)c(SC)nc3C)sc2nc1C	10µM*	15	13µM*	-15%	-2%[9.24 µM]
CC(C)C[C@H]1CNC(=S)N1CC1CCCN1C[C@H](Cc1ccccc1)N1C[C@H](Cc2ccc(O)cc2)N(CC2CCCCCC2)C1=S (stereo partly specified)	u	-67*	u	-21%	u
CCCN(CCC)C(=O)Cn1c(=O)c2ccccc2n2c(=S)sc(-c3ccccc3C)c12	15µM*	21	10µM*	24%	22%
COc1ccc(CCNC(=O)CSc2nc3ncccc3[nH]2)c(OC)c1	-2%	-3	-12%	18%	7%
O=C(NC(=S)N1CCCCC1CO)c1cccs1 (stereo unspecified)	0%	19	-12%	-3%	-8%
Cc1cccc(N2CCN(S(=O)(=O)c3cccs3)CC2)c1C	4%	u	0%	-12%	-5%
O=C(NC(=S)NCCN1CCOCC1)c1ccc(Cl)cc1	-10%	8	-1%	12%	6%
CC1(C(=O)NS(=O)(=O)c2ccc(F)cc2F)CCN1C(=O)C/C=C/c1ccccc1 (stereo unspecified)	-15%	0	-8%	16%	u
CC(C)(C)c1ccc(C(=O)/C(C#N)=C/c2cccs2)cc1	-5%	-11	-2%	-4%	1%
O=S(=O)(c1cc(Cl)ccc1Cl)N1CC2CCCN2c2ccc(C(F)(F)F)cc21 (stereo unspecified)	u	0	u	-17%	-8%
CC(C)COc1cccc(-c2cc(C(=O)N/N=C/c3ccncc3)c3ccccc3n2)c1	u	i	9.2µM*	-26%	18µM*
O=C(N/N=C/c1ccccn1)c1cc(-c2ccccc2)nc2ccccc12	16µM*	0	u	0%	-19%
Cc1cc(CNC(=S)Nc2ccc(Br)cc2Cl)nn1C	u	-6	u	-16%	-1%
OC(c1cccc(Cl)c1)c1ncc(-c2cccc3ccccc23)[nH]1 (stereo unspecified)	16µM*	-21	21µM*	-22%	u
COc1ccc(N(CC(=O)Nc2ccccc2C(N)=O)S(=O)(=O)c2ccc(C)c([N+](=O)[O-])c2)cc1	23µM*	u	u	-1%	3%
CCCc1nc2cc(C)c(Br)c(C)n2c1CC1CCCCC1	2.9µM*	u	4.1µM*	u	u
COc1ccc(S(=O)(=O)N2CCc3ccccc32)cc1[N+](=O)[O-]	u	-2	23µM*	-3%	-11%
COc1ccc(N2CCN(c3nc4ccc(C(=O)c5ccccc5)cc4n4cnnc34)CC2)cc1	-96%	x	16µM*	x	x
COc1ccc(CNc2nc3ccccc3n2CCN2CCCCC2)c(OC)c1	23µM*	-100*	18µM*	-13%	-25%
CC(C)CC(COCc1ccc(F)cc1)N1CCN(C(=O)c2cccc(C(F)(F)F)c2)CCC1=O (stereo unspecified)	u	-9	u	-17%	-14%
O=C(O)c1nn(CC(=O)N2CCN(c3ncc(C(F)(F)F)cc3Cl)CC2)c(=O)c2ccccc12	16µM*	-6	-25%	-13%	-27%
COc1ccc(OC)c(Nc2sc(C(=O)c3ccccc3)c(N)c2S(=O)(=O)c2ccccc2)c1	u	x	-5%	x	x
NC(=O)c1sc2nc3c(c(-c4cccs4)c2c1N)CCCCC3	u	8	u	-6%	-20%
S=c1[nH]nc([C@@H]2C[C@H]2c2ccccc2)n1-c1ccccc1Cl	-7%	0	-1%	-9%	-10%
SMILES	TDP1 cell noCPT	IL-1B inflam inh	DT40 TDP1 CPT	HT1080NT lethal	HT1080 IDH1KD tx
Cc1cccc(CNC(=O)c2cnn(-c3nccc(-c4ccccc4C(F)(F)F)n3)c2C)n1	u	x	9%[9.04 µM]	x	x
COc1cccc(NC(=O)NC(C)C2CC3CCC2C3)c1 (stereo unspecified)	-5%	3	12%	7%	3%
Nc1ccc(Cc2ccc(C=O)cc2)cc1	12%	x	-6%	x	x
Cc1[nH]n(-c2ccc([N+](=O)[O-])cc2)c(=O)c1C=NCCc1c(C)[nH]c2ccccc12	16µM*	0	16µM*	-23%	-23%
Cc1nc(C)c(-c2ccc(SCC(=O)Nc3cccc(Cl)c3)nn2)s1	u	3	26µM*	-2%	-18%
COc1cc(NCC2COc3c(ccc(OC)c3OC)C2=O)c([N+](=O)[O-])cc1OC (stereo unspecified)	18µM*	-9	18µM*	-14%	-6%
O=c1c(-c2ccc(Cl)cc2)nc2cnc(N3CCOCC3)nc2n1C1CC1	12%	x	-4%	x	x
C=CCNC(=O)/C(C#N)=C/c1c(N(Cc2ccccc2)Cc2ccccc2)nc2ccccn2c1=O	u	-53*	u	-5%	-29%
COc1ccc(NC(=O)c2ccc(COc3ccccc3OC)o2)cc1OC	23µM*	-2	15µM*	-1%	-8%
CC(=O)Oc1ccc(N(C(C)=O)S(=O)(=O)c2ccccc2)c2ccccc12	u	122	21µM*	u	-10%
COc1cccc(/C=N\NC(=O)c2cc(OCC(F)(F)F)ccc2OCC(F)(F)F)c1	u	-6	u	-5%	6%
O=C(CCC1N=C2c3ccccc3N=C(SCc3ccccc3Cl)N2C1=O)NCc1ccco1 (stereo unspecified)	18µM*	u	u	-20%	-25%
CC(=O)C1=CCC(c2ccc(Br)cc2)N(S(=O)(=O)c2ccc(C)cc2)C1 (stereo unspecified)	u	-52*	18µM*	u	u
COc1cccc(N2CCN(CC(=O)Nc3nnc(-c4ccccc4)s3)CC2)c1	21µM*	-12	23µM*	-19%	u
O=C(CSc1nc(C(F)(F)F)cc(=O)[nH]1)N1CCC(Cc2ccccc2)CC1	12µM*	-19	-11%	-10%	-9%
CC1CN(C(=O)Cn2c(=O)oc3ccccc32)CC(C)O1 (stereo unspecified)	-10%	32	13%	9%	14%
CCN(CC)C(=O)[C@H]1C[C@H](CC(=O)NCc2ccco2)C(=O)N2CCc3c([nH]c4cc(CCC(=O)N(C)C)ccc34)[C@]12C	-7%	-8	7%	10%	9%
CCOc1cccc(/C=N/NC(=S)Nc2cc(S(=O)(=O)N3CCOCC3)ccc2N2CCOCC2)c1O	5.8µM*	-15	5.8µM*	-17%	u
COc1cc2c(cc1OC)C(CC(=O)O)N(C(=O)CC1CCCC1)CC2 (stereo unspecified)	-10%	16	10%	20%	14%
CC1CC2OC2CC1COC(=O)C1CC2OC2CC1C (stereo unspecified)	u	17	16µM*	8%	12%
